This is an account of results in PubChem BioAssay (Tox21).

The nature of assay [1]: qHTS assay to identify small molecule antagonists of the vitamin D receptor (VDR) signaling pathway - cell viability counter screen (AID 743225). Further: nearly all actives have a fitted effect of over 50% in size. The essentials: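 Cytotoxicity toward the VDR-bla HEK 293T line was scored by ATP-based CellTiter-Glo luminescence, read in the wells already used for the beta-lactamase readout after 16 h compound treatment under 3 nM 1-alpha,25-dihydroxyvitamin D3 stimulation.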

The nature of assay [2]: qHTS assay to identify small molecule agonists of the NFkB signaling pathway (AID 1159509; active means well fitted curve in the direction sought with a large enough effect in the signal ratio in the repeat runs, not every such curve was filed as active; the % refers to the signal ratio; further: series mostly up to about 61 µM). Summed up: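 NFkB-bla ME-180 cells with a beta-lactamase reporter under an NF-kB response element were plated overnight, treated with compounds in DMSO for 5 hr at 37 C, then loaded with FRET substrate for 1.5 hr at room temperature.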
Assay [3] is described as follows: qHTS assay to identify small molecule agonists of the NFkB signaling pathway - cell viability counter screen (AID 1159515; calls by dose curve; further: series mostly up to about 61 µM; nearly all actives have a fitted effect of over 55% in size). Summed up: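 5 hr compound treatment of NFkB-bla ME-180 cells (2,000/well, seeded overnight beforehand), followed by reporter substrate for 1.5 hr. CellTiter-Glo added afterward; luminescence after 30 min RT.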
Assay [4] is described as follows: qHTS assay to identify small molecule agonists of the endoplasmic reticulum stress response signaling pathway (AID 1159516; active means well fitted activation curve with a large enough effect in the signal ratio in the repeat runs, not every such curve was filed as active; the % refers to the signal ratio). The essentials:
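Reporter HeLa cells (ESRE-beta-lactamase) underwent 5 hr compound incubation at 37 C and 5% CO2 in quantitative HTS format. Detection followed 2 hr of FRET substrate loading at room temperature.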

Assay [5] in a line: qHTS assay to identify small molecule agonists of the endoplasmic reticulum stress response signaling pathway - cell viability counter screen (AID 1159517; calls by dose curve;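 further: HeLa cells carrying an ER stress response element beta-lactamase reporter; series mostly up to about 61 µM; nearly all actives have a fitted effect of over 50% in size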). Summed up: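 Luminescence readout: CellTiter-Glo, 30 min RT, same wells as the ESRE-bla reporter read. HeLa ESRE-bla, 1,500 cells/well, o/n 37 C; cpd 5 hr 37 C/5% CO2.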
The nature of assay [6]: qHTS assay to identify small molecule antagonists of the retinoid-related orphan receptor gamma (ROR-gamma) signaling pathway - cell viability counter screen (AID 1159520). Further: nearly all actives have a fitted effect of over 50% in size. Summed up:
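Tet-on ROR gamma CHO cells (1,000/well) were plated 4 hr, given compounds in DMSO for 2 hr at 37 C, then induced with 1 uM final doxycycline for 16 hr. Viability was read as ATP by CellTiter-Glo luminescence after 30 min.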

Assay [7] addresses Nuclear receptor ROR-gamma (Homo sapiens) (UniProt P51449). Kind of assay: qHTS assay to identify small molecule antagonists of the retinoid-related orphan receptor gamma (ROR-gamma) signaling pathway (AID 1159521;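 further: CHO cells with doxycycline inducible ROR-gamma driving an RORE luciferase reporter; top concentration of the series differs between compounds; nearly all actives have a fitted effect of over 50% in size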). Summed up:
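Readout: ONE-Glo luciferase luminescence, 30 min at room temperature. System: Tet-on RORγ CHO, RORE-LUC. Sequence: compound 2 h, doxycycline 1 uM final, 16 h at 37 C.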

The nature of assay [8]: qHTS assay to identify small molecule agonists of the AP-1 signaling pathway (AID 1159526; calls by dose curve).
A short description of assay [9]: qHTS assay to identify small molecule agonists of the RXR signaling pathway - cell viability counter screen (AID 1159529). Further: nearly all actives have a fitted effect of over 50% in size. Further: potency means the concentration at half of the fitted maximal effect. Summed up: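 Tox21 10K compounds were tested for cytotoxicity against GeneBLAzer RXR-alpha HEK 293T cells grown in 2% charcoal-stripped FBS. Exposure lasted 16 hr at 37 C, 5% CO2; viability read by CellTiter-Glo luminescence.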
Assay [10] is described as follows: qHTS assay to identify small molecule antagonists of the retinoid acid receptor (RAR) signaling pathway - cell viability counter screen (AID 1159551). Further: nearly all actives have a fitted effect of over 35% in size. Summed up: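 Seed C3RL4 cells; next day add compound, then retinol to 1 uM final; incubate 6 h at 37 C; add CellTiter-Glo; read luminescence after 30 min at RT.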
Assay [11] in a line: qHTS assay to identify small molecule agonists of the retinoic acid receptor (RAR) signaling pathway (AID 1159553). The essentials: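 Activation of retinol signaling was monitored via a RARE luciferase reporter in C3RL4 cells. After 6 hr compound treatment at 37 C, detection reagent was added for 30 min at room temperature before luminescence reading.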
Assay [12] is described as follows: qHTS assay to identify small molecule antagonists of the retinoic acid receptor (RAR) signaling pathway (AID 1159552; further: nearly all actives have a fitted effect of over 50% in size). Summed up: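 Overnight-plated C3RL4 reporter cells get compound, then retinol to 1 uM final; plates sit 6 hr at 37 C, 5% CO2. A luciferase reagent is added and light output recorded after 30 min at room temperature.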
Assay [13] is described as follows: qHTS assay to identify small molecule agonists of the AP-1 signaling pathway - cell viability counter screen (AID 1159525; calls by dose curve; further: nearly all actives have a fitted effect of over 55% in size). The essentials: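 ME-180 AP-1-bla, 2500 cells/well, Opti-MEM + 0.5% dialyzed FBS; overnight 37 °C; cpd 15-pt titration, 5 h 37 °C; CellTiter-Glo 30 min RT; luminescence read; normalised to TOAB and DMSO controls.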
Assay [14] addresses Retinoic acid receptor RXR-alpha (Homo sapiens) (UniProt P19793). Kind of assay: qHTS assay to identify small molecule agonists of the RXR signaling pathway (AID 1159527; calls by dose curve; further: nearly all actives have a fitted effect of over 35% in size). Summed up: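 Reporter activation is measured as beta-lactamase activity via FRET substrate cleavage (emission 460/530 nm) in HEK 293T cells expressing an RXR-alpha-driven bla construct, following 16 hr compound exposure at 37 C.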

Results filed as inconclusive are left out. The source made the active and inactive calls. Unless noted, the call rests on the fitted dose curve; in most records, active means well fitted curve in the direction sought with a large enough effect in the repeat runs; inconclusive means weak or mixed curves; inactive means no such curve, though single readings can be large; an effect the other way counts as inactive or inconclusive.

Sequence of Retinoic acid receptor RXR-alpha (Homo sapiens) (P19793 whole entry, looked up): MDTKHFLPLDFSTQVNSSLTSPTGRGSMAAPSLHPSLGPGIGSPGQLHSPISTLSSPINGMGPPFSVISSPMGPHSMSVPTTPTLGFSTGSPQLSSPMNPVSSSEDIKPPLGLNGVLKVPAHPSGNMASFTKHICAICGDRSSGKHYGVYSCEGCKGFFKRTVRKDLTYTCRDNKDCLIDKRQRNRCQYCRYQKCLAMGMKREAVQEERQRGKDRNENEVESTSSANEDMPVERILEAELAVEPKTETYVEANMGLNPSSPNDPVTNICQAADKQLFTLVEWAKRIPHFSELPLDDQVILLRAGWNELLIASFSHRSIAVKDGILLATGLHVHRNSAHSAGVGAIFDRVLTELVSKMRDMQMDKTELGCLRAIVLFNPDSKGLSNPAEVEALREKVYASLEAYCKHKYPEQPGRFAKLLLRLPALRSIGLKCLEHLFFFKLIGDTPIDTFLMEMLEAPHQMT

With `COC(=O)c1cc(Cl)ccc1[N+](=O)[O-]`, the call in assay [1], in [2], in assay [3], in assay [4], in assay [5] and in [10] was inactive. For the same compound, the Potency entry in assay [6], in [7], in assay [8], in assay [9] and in assay [11] was “inactive” in each case.

Take `CCN(CCCCOC(=O)c1ccc(OC)c(OC)c1)C(C)Cc1ccc(OC)cc1` (stereo not given): the result in assay [2], in [3], in assay [4], in [5], in assay [10] and in assay [12] was inactive. Also, the Potency entry in [6], in assay [7], in assay [8] and in [11] was “inactive” throughout.

In the case of `CC1(C)CC(O)CC(C)(C)N1[O]`, the call in assay [1], in assay [2], in [3], in [4], in assay [5] and in assay [13] was inactive. Moreover, the compound was classed as inactive in assay [10] and in assay [12]. Moreover, the Potency entry in assay [6], in assay [8], in assay [9] and in assay [11] was “inactive” each time.

On to `CC(Cc1ccccc1)(NC(=O)CN)c1ccccc1` (stereo not given), for which the outcome in assay [1], in assay [2], in assay [3], in assay [4], in assay [5] and in assay [14] was inactive. Also, the call in [10] and in assay [12] was inactive. The Potency result in assay [6], in assay [7], in [9] and in [11] was “inactive” in each case.

On to `O=C(OC1C[C@H]2CC[C@@H](C1)[N+]21CCCC1)C(O)(c1ccccc1)c1ccccc1` (stereo not given in full), for which the outcome in [1], in [2], in [3], in assay [4], in [5] and in [14] was inactive. The outcome in [12] was inactive. The Potency result in [6], in assay [7], in assay [9] and in assay [11] was “inactive” throughout.

`CC(C)(C)c1ccc(CCC=O)cc1`: the call in [1], in assay [2], in [3], in assay [4], in [5] and in assay [13] was inactive. The outcome in assay [10] and in assay [12] was inactive. In addition, the Potency result in [6], in assay [8], in assay [9] and in assay [11] was “inactive” throughout.

On to `O=C(O)COCC(=O)O`, for which the result in assay [2], in assay [3], in [4], in [5], in [13] and in assay [10] was inactive. Also, in [12], the result was inactive. The Potency result in assay [6], in assay [8], in [9] and in assay [11] was “inactive” each time.

As to `CCCC(=O)OCCC(C)C`, the outcome in assay [1], in assay [2], in [3], in assay [4], in [5] and in assay [10] was inactive. Also, the call in assay [12] was inactive. The Potency result in [6], in assay [7], in [8], in assay [9] and in [11] was “inactive” in each case.

Regarding `Nc1cccc2c(=O)[nH][nH]c(=O)c12`, the compound was called inactive in assay [2], in assay [3], in assay [4], in assay [5] and in assay [10]. Besides, the Potency result in [6], in assay [8] and in assay [11] was “inactive” throughout. The Potency in assay [9] is 5.52 µM (active).

As for `CC1(C)C(=O)NC(=O)N1CO`, the result in assay [1], in [2], in [3], in assay [4], in [5] and in assay [10] was inactive. The Potency entry in assay [6], in [7], in [8] and in [9] was “inactive” each time.

As for `CCCCCCCCS`, the outcome in assay [1], in assay [2], in assay [3], in assay [4], in assay [5] and in assay [10] was inactive. In addition, the Potency result in [6], in assay [8], in assay [9] and in assay [11] was “inactive” each time.
